Data on 20 compounds can be found in the supplement of paper PMC9262897, “Low-cost anti-mycobacterial drug discovery using engineered E. coli” (Nature Communications, 2022).

Each structure is given as a SMILES string. Structures can show the parent of a compound that is named as a salt. ± gives the standard deviation of the averaged measurements.

For the first experiment, the system named is E. coli TESEC Mtb DapB. In words: growth (OD600 after 10 h); higher = more growth (less inhibition). The following applies: arabinose induction (level): High; compound 0.1 mM; raw OD600 reference: median of DMSO wells […], cell-free background 0.041. The protocol: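 TESEC E. coli strains in which the native enzyme is deleted and replaced by arabinose-inducible Mtb Asd, DapB, CysH or TrpD, each grown in its selective medium. Strains were screened against the Prestwick library at 0.1 mM and 1% DMSO in 384-well format at low and high arabinose induction. Growth is read as OD600 after 10 h in triplicate.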
`CCNCC(O)c1cccc(O)c1` (stereo not given) [Etilefrine hydrochloride] yielded a growth of 0.205 ± 0.0026.
`CN(C)[C@@H]1C(=O)C(C(N)=O)=C(O)[C@@]2(O)C(=O)C3=C(O)c4c(O)cccc4[C@@](C)(O)[C@H]3C[C@@H]12` [Tetracycline hydrochloride]: the growth was 0.0495 ± 0.0014.
The same measure, in the same setting: to `C[C@]12CCC(=O)C=C1CC[C@@H]1[C@@H]2C(=O)C[C@]2(C)C(=O)CC[C@@H]12` [Adrenosterone] belongs 0.202 ± 0.007; to `CC(NC(C)(C)C)C(=O)c1cccc(Cl)c1` (stereo not given) [Bupropion hydrochloride], 0.202 ± 0.0039.
On the same count and under the same terms, to `CC(C)[N+](C)(CCC(C(N)=O)(c1ccccc1)c1ccccc1)C(C)C` [Isopropamide iodide] belongs 0.211 ± 0.025; to `CC(=O)O[C@H]1CC[C@@]2(C)C(=CC[C@@H]3[C@@H]2CC[C@]2(C)C(=O)CC[C@@H]32)C1` [Dehydroisoandosterone 3-acetate], 0.181 ± 0.005; to `C#C[C@]1(O)CC[C@H]2[C@@H]3CCC4=CC(=O)CCC4=C3C=C[C@@]21CC` [Gestrinone], 0.179 ± 0.015.
The same measure, in the same setting: then `CN[C@@H]1C[C@@H](c2ccc(Cl)c(Cl)c2)c2ccccc21` [Indatraline hydrochloride], with 0.052 ± 0.0016; and `C#C[C@]1(O)CC[C@H]2[C@@H]3CCC4=CC(=O)CC[C@]4(C)[C@H]3CC[C@@]21C` [Ethisterone], with 0.179 ± 0.0098; and `O=C(O)CCCc1ccc(N(CCCl)CCCl)cc1` [Chlorambucil], with 0.209 ± 0.023.
In turn, `C[C@]12CC[C@H](O)C[C@H]1CC[C@@H]1[C@@H]2C[C@@H](O)[C@]2(C)[C@@H](C3=CC(=O)OC3)CC[C@]12O` [Digoxigenin] gave a growth of 0.1864 ± 0.00095.
On the same count and under the same terms, then `C1CCc2nnnn2CC1` [Pentylenetetrazole], with 0.227 ± 0.037; and `CN[C@@H]1[C@@H](O)[C@@H](O[C@@H]2[C@@H](O)[C@H](O[C@H]3O[C@H](CN)CC[C@H]3N)[C@@H](N)C[C@H]2N)OC[C@]1(C)O.CN[C@@H]1[C@@H](O)[C@@H](O[C@@H]2[C@@H](O)[C@H](O[C@H]3O[C@H]([C@@H](C)N)CC[C@H]3N)[C@@H](N)C[C@H]2N)OC[C@]1(C)O.CN[C@@H]1[C@@H](O)[C@@H](O[C@@H]2[C@@H](O)[C@H](O[C@H]3O[C@H]([C@@H](C)NC)CC[C@H]3N)[C@@H](N)C[C@H]2N)OC[C@]1(C)O` [Gentamicine sulfate], with 0.21 ± 0.067.
For the compound `CN1[C@@H]2CC[C@H]1C[C@@H](OC(=O)[C@H](CO)c1ccccc1)C2` [Hyoscyamine (L)], the growth came out at 0.191 ± 0.014.
Same read-out and setting: to `COP(=O)(OC)C(O)C(Cl)(Cl)Cl` (stereo not given) [Trichlorfon] belongs 0.208 ± 0.028; to `CN1C[C@H](C(=O)N[C@]2(C)O[C@@]3(O)[C@@H]4CCCN4C(=O)[C@H](Cc4ccccc4)N3C2=O)C[C@@H]2c3cccc4[nH]cc(c34)C[C@H]21` [Dihydroergotamine tartrate], 0.119 ± 0.018.
Same read-out and setting: then `Cc1cc(C(C#N)c2ccc(Cl)cc2)c(Cl)cc1NC(=O)c1cc(I)cc(I)c1O` (stereo not given) [Closantel], with 0.0896 ± 0.013; and `O=P1(N(CCCl)CCCl)NCCCO1` (stereo not given) [Cyclophosphamide], with 0.205 ± 0.019; and `CC[N+]1(C)CCCC(OC(=O)C(O)(c2ccccc2)c2ccccc2)C1` (stereo not given) [Pipenzolate bromide], with 0.234 ± 0.013.
Same read-out and setting: then `S=C(NC1CCCCC1)N1CCC(c2cnc[nH]2)CC1` [Thioperamide maleate], with 0.201 ± 0.015.

The experiment is the same for the next values; noted with them: arabinose induction (level): Low; compound 0.1 mM; raw OD600 reference: median of DMSO wells 0.227, cell-free background 0.041.
Consider `CCNCC(O)c1cccc(O)c1` (stereo not given) [Etilefrine hydrochloride], for which the growth stood at 0.224 ± 0.035.
On the same count and under the same terms, to `CN(C)[C@@H]1C(=O)C(C(N)=O)=C(O)[C@@]2(O)C(=O)C3=C(O)c4c(O)cccc4[C@@](C)(O)[C@H]3C[C@@H]12` [Tetracycline hydrochloride] belongs 0.0516 ± 0.0028; to `C[C@]12CCC(=O)C=C1CC[C@@H]1[C@@H]2C(=O)C[C@]2(C)C(=O)CC[C@@H]12` [Adrenosterone], 0.225 ± 0.032; to `CC(NC(C)(C)C)C(=O)c1cccc(Cl)c1` (stereo not given) [Bupropion hydrochloride], 0.261 ± 0.086.
On the same count and under the same terms, to `CC(C)[N+](C)(CCC(C(N)=O)(c1ccccc1)c1ccccc1)C(C)C` [Isopropamide iodide] belongs 0.201 ± 0.0096; to `CC(=O)O[C@H]1CC[C@@]2(C)C(=CC[C@@H]3[C@@H]2CC[C@]2(C)C(=O)CC[C@@H]32)C1` [Dehydroisoandosterone 3-acetate], 0.225 ± 0.017; to `C#C[C@]1(O)CC[C@H]2[C@@H]3CCC4=CC(=O)CCC4=C3C=C[C@@]21CC` [Gestrinone], 0.212 ± 0.013.
Still for that read-out and setting: to `CN[C@@H]1C[C@@H](c2ccc(Cl)c(Cl)c2)c2ccccc21` [Indatraline hydrochloride] belongs 0.05117 ± 0.00042; to `C#C[C@]1(O)CC[C@H]2[C@@H]3CCC4=CC(=O)CC[C@]4(C)[C@H]3CC[C@@]21C` [Ethisterone], 0.219 ± 0.02.
The compound `O=C(O)CCCc1ccc(N(CCCl)CCCl)cc1` [Chlorambucil] showed a growth of 0.259 ± 0.023.
Same read-out and setting: to `C[C@]12CC[C@H](O)C[C@H]1CC[C@@H]1[C@@H]2C[C@@H](O)[C@]2(C)[C@@H](C3=CC(=O)OC3)CC[C@]12O` [Digoxigenin] belongs 0.244 ± 0.0061; to `C1CCc2nnnn2CC1` [Pentylenetetrazole], 0.274 ± 0.11.
The same measure, in the same setting: then `CN[C@@H]1[C@@H](O)[C@@H](O[C@@H]2[C@@H](O)[C@H](O[C@H]3O[C@H](CN)CC[C@H]3N)[C@@H](N)C[C@H]2N)OC[C@]1(C)O.CN[C@@H]1[C@@H](O)[C@@H](O[C@@H]2[C@@H](O)[C@H](O[C@H]3O[C@H]([C@@H](C)N)CC[C@H]3N)[C@@H](N)C[C@H]2N)OC[C@]1(C)O.CN[C@@H]1[C@@H](O)[C@@H](O[C@@H]2[C@@H](O)[C@H](O[C@H]3O[C@H]([C@@H](C)NC)CC[C@H]3N)[C@@H](N)C[C@H]2N)OC[C@]1(C)O` [Gentamicine sulfate], with 0.112 ± 0.0046; and `CN1[C@@H]2CC[C@H]1C[C@@H](OC(=O)[C@H](CO)c1ccccc1)C2` [Hyoscyamine (L)], with 0.29 ± 0.023.
The same measure, in the same setting: then `COP(=O)(OC)C(O)C(Cl)(Cl)Cl` (stereo not given) [Trichlorfon], with 0.272 ± 0.071.
Compound `CN1C[C@H](C(=O)N[C@]2(C)O[C@@]3(O)[C@@H]4CCCN4C(=O)[C@H](Cc4ccccc4)N3C2=O)C[C@@H]2c3cccc4[nH]cc(c34)C[C@H]21` [Dihydroergotamine tartrate] came in with a growth of 0.161 ± 0.014.
Same read-out and setting: then `Cc1cc(C(C#N)c2ccc(Cl)cc2)c(Cl)cc1NC(=O)c1cc(I)cc(I)c1O` (stereo not given) [Closantel], with 0.0929 ± 0.01; and `O=P1(N(CCCl)CCCl)NCCCO1` (stereo not given) [Cyclophosphamide], with 0.216 ± 0.029.
Same read-out and setting: to `CC[N+]1(C)CCCC(OC(=O)C(O)(c2ccccc2)c2ccccc2)C1` (stereo not given) [Pipenzolate bromide] belongs 0.263 ± 0.058; to `S=C(NC1CCCCC1)N1CCC(c2cnc[nH]2)CC1` [Thioperamide maleate], 0.21 ± 0.008.
